# Records with an inconclusive call do not appear. Entries that show only a call come without a potency. Values without a mark were called inactive. Calls of active or inactive are those of the source. Unless noted, calls follow the shape of the dose curve; as a rule, active = well fitted curve in the direction sought with a large enough effect; inconclusive = small, poorly fitted or top-dose-only effect, or another doubt; inactive = no such curve, though single readings can be large; an effect the other way counts as inactive or inconclusive.
# Tests used:
# [1] = qHTS to identify inhibitors of the type 1 interferon - major histocompatibility complex class I in skeletal muscle: primary screen against the NCATS Mechanism Interrogation Plate v5.0 (MIPE) Libary (AID 1347411); also: nearly all actives have a fitted effect of over 65% in size; also: potency is read from the fitted curve at half-maximal effect
# Summary of the method: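 Immortalized human myoblasts (C25cl48) with HiBit knocked into endogenous HLA-B*08:01 were stimulated with 4 ng/ml IFN-beta and given compounds in 11-point 1:3 titration from 46 uM. After 24 h at 37 C, lytic HiBiT luminescence was read.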
# [2] = target: Calcium and integrin-binding protein 1 (Homo sapiens) (UniProt Q99828); assay: Primary qHTS for Identification of Calcium Integrin Binding Protein 1 (CIB1) Competitor (AID 1508620); also: potency is read from the fitted curve at half-maximal effect
# Chain of Calcium and integrin-binding protein 1 (Homo sapiens) (Q99828 whole entry, looked up): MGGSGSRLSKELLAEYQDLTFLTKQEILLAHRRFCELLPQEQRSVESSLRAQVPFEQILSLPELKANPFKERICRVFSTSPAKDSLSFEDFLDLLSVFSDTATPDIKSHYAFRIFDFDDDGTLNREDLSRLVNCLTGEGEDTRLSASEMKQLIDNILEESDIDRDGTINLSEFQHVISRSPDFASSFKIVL
# Summary of the method: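 CIB1-GST (1 uM final) and compound incubated 15 min at room temperature before adding FITC-alphaIIb peptide tracer (100 nM final). Competition for binding read by fluorescence polarization (ex 480, em 540) after another 15 min at room temperature.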
# [3] = qHTS to identify inhibitors of the type 1 interferon - major histocompatibility complex class I in skeletal muscle: primary screen against the NCATS Pharmaceutical Collection (AID 1347407);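 also: luminescence of HiBiT knocked into endogenous HLA-B as interferon-induced MHC class I level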
# Summary of the method: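 A qHTS format is used: 8-point, 1:5 compound series with 46 uM top final concentration, applied alongside 4 ng/ml IFN-beta to HLA-B*08:01-HiBiT knock-in myoblasts. Luminescence is measured after 24 h treatment.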
# [4] = target: Protein phosphatase 1D (Homo sapiens) (UniProt O15297); assay: RapidFire Mass Spectrometry qHTS Assay for Modulators of WT P53-Induced Phosphatase 1 (WIP1) (AID 1347424);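 also: amount of dephosphorylated VEPPL-S-QETFS peptide product formed by WIP1; potency is read from the fitted curve at half-maximal effect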
# Chain of Protein phosphatase 1D (Homo sapiens) (O15297 whole entry, looked up): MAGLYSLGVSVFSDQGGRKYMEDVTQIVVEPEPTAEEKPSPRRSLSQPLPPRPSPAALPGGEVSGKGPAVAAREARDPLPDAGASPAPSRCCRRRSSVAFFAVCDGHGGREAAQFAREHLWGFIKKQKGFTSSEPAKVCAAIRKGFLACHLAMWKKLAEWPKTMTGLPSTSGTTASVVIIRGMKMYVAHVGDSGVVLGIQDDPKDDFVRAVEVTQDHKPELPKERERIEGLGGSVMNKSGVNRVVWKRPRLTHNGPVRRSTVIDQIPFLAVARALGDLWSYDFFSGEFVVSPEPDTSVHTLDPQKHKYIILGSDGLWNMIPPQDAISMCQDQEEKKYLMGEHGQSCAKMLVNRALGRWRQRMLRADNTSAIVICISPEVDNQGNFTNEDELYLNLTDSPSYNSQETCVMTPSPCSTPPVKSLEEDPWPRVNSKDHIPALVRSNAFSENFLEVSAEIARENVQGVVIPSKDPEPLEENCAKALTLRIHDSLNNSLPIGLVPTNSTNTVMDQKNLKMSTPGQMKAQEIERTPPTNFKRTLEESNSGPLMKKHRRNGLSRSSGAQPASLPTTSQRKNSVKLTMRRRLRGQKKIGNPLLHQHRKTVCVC
# Summary of the method: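 10 nM WIP1 + cpd, 1 h RT; + 2 uM VEPPL-pS-QETFS, 5 min RT; stop 0.5% formic acid; labelled product standard 1 uM; RapidFire MS. Buffer 50 mM Tris pH 7.5, 30 mM MgCl2, 1 mM TCEP.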
# [5] = Primary qHTS for inhibitors of La Crosse Virus (LACV) - induced cell death in SH-SY5Y cells (AID 1508616);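 also: top concentration of the series differs between compounds; higher means more rescue of cells from virus-induced death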
# Summary of the method: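 SH-SY5Y cells (6000/well) plated 24 h, then given compounds by pin transfer and LACV at 0.01 MOI for 6 days at 37C. Viability measured by ATPLite luminescence, normalized to infected DMSO and uninfected DMSO.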
# [6] = target: Cytochrome P450 2D6 (Homo sapiens) (UniProt P10635); assay: Cytochrome P450 family 2 subfamily D member 6 (CYP2D6) small molecule antagonists: luciferase biochemical (cell-free) qHTS assay (AID 1645840; active = well fitted curve in the direction sought with a large enough effect in the repeat runs; an effect the other way counts as inactive or inconclusive; also: nearly all actives have a fitted effect of over 55% in size; also: potency is read from the fitted curve at half-maximal effect)
# Chain of Cytochrome P450 2D6 (Homo sapiens) (P10635 whole entry, looked up): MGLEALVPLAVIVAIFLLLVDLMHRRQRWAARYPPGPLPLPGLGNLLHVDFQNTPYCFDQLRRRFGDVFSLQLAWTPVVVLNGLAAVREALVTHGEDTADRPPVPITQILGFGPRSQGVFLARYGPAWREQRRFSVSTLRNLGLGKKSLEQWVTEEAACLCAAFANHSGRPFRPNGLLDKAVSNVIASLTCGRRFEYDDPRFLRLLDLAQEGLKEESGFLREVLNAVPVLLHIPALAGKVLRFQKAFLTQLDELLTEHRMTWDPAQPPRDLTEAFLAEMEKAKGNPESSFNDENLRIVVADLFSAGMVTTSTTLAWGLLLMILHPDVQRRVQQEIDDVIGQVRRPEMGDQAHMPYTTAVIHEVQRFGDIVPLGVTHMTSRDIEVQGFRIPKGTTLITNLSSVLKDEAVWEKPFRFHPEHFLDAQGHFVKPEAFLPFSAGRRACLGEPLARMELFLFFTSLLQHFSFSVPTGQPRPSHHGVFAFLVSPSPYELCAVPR
# Summary of the method: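 P450-Glo luminescent screen: recombinant CYP2D6 enzyme–proluciferin substrate mix preincubated with compound 10 min at room temperature, then NADPH regeneration added for 1 h at room temperature. Detection reagent added for 20 min; luciferin light read as relative luminescence units.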
# [7] = target: Cytochrome P450 3A4 (Homo sapiens) (UniProt P08684); assay: Cytochrome P450 family 3 subfamily A member 4 (CYP3A4) small molecule antagonists: luciferase qHTS assay (AID 1645841; active = well fitted curve in the direction sought with a large enough effect in the repeat runs; an effect the other way counts as inactive or inconclusive; also: nearly all actives have a fitted effect of over 45% in size; also: potency is read from the fitted curve at half-maximal effect)
# Chain of Cytochrome P450 3A4 (Homo sapiens) (P08684 whole entry, looked up): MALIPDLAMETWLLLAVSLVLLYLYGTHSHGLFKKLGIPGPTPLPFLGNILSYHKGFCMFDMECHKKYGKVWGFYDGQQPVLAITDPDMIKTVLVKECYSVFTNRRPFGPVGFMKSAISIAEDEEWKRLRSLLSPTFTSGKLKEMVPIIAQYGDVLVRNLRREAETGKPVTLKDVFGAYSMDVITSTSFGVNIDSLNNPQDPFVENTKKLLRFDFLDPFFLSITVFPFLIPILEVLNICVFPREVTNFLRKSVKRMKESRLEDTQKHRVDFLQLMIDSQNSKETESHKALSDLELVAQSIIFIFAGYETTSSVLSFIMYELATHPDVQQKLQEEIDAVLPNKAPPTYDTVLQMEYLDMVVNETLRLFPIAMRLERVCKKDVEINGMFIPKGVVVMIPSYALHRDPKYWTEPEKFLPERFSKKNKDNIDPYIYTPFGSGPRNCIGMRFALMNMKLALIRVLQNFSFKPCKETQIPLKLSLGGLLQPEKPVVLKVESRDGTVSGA
# Summary of the method: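 Luminescent CYP3A4 activity readout: compounds plus enzyme-substrate mix 10 min at room temperature, reaction started with NADPH regenerating system for 1 h, stopped with detection reagent, read after 20 min. Ketoconazole served as control.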
# [8] = target: Calcium and integrin-binding protein 1 (Homo sapiens) (UniProt Q99828); assay: Confirmatory qHTS for Identification of Calcium Integrin Binding Protein 1 (CIB1) Competitor (AID 1508617); also: nearly all actives have a fitted effect of over 65% in size; also: potency is read from the fitted curve at half-maximal effect
# Summary of the method: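 Compounds at up to 114 uM final met 1 uM GST-tagged CIB1 for 15 min at room temperature (HEPES pH 7.4, 5 mM CaCl2). FITC-labelled alphaIIb peptide, 100 nM, added; polarization read after 15 min more.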
compound,measurement,setting,value
Cc1nnc(C[C@@H]2C=C(c3ccc(Cl)cc3)c3ccccc3-n3c(C)nnc32)o1,Potency,[1],inactive
same,Potency,[2],inactive
CCNC(=O)C#Cc1ccc2c(C(=Nc3ccc(CN(C)C)cc3)c3ccccc3)c(O)[nH]c2c1,Potency,[1],4.04 µM (active)
same,Potency,[2],inactive
COc1cc(S(C)(=O)=O)ccc1Nc1nc2ccc(-c3ccc(NC(=O)[C@H](C)c4ccc(F)cc4)cc3)cn2n1,Potency,[1],inactive
same,Potency,[2],inactive
C1=C/COCc2cc(ccc2OCCN2CCCC2)Nc2nccc(n2)-c2cccc(c2)COC/1,Potency,[1],2.34 µM (active)
same,Potency,[2],inactive
Oc1cccc(-c2c3nc(c(-c4cccc(O)c4)c4ccc([nH]4)c(-c4cccc(O)c4)c4nc(c(-c5cccc(O)c5)c5ccc2[nH]5)CC4)C=C3)c1,outcome,[3],inactive
same,Potency,[4],1.58 µM (active)
same,outcome,[5],inactive
CC1(C)CN(C(=O)c2ccc(-c3cccc4nc(NC(=O)C5CC5)nn34)cc2)C1,Potency,[1],4.15 µM (active)
same,Potency,[2],inactive
NC(=O)c1ccccc1Nc1ccnc(Nc2cccc(O)c2)n1,Potency,[1],4.66 µM (active)
same,Potency,[2],inactive
Cc1[nH]c(/C=C2\C(=O)Nc3ccc(S(=O)(=O)N(C)c4cccc(Cl)c4)cc32)c(C)c1C(=O)N1CCN(C)CC1,Potency,[1],16.5 µM (active)
same,Potency,[2],inactive
Cn1cc(-c2cnn3c(N)c(Br)c(C4CCCNC4)nc23)cn1 (stereo not drawn),Potency,[1],inactive
COc1ccc(-c2c(C)nn3c(NCCN4CCOCC4)cc(C)nc23)cc1OC,Potency,[1],inactive
same,Potency,[2],inactive
Cc1nc(NC(=O)N2CCCC2C(N)=O)sc1-c1ccnc(C(C)(C)C(F)(F)F)c1 (stereo not drawn),Potency,[1],4.66 µM (active)
same,Potency,[2],inactive
N#Cc1ccc(O[C@@H]2c3ccccc3C[C@H]2N2CCC[C@@H](N)C2)c(Cl)c1,Potency,[2],inactive
O=S(=O)(Nc1cc(Cl)c(Oc2cnc3ccccc3c2)c(Cl)c1)c1ccc(Cl)cc1Cl,Potency,[2],inactive
COC(C)(C)CCn1nc(Nc2c(C)cccc2C)c2cnc(Nc3ccc(OCCN4CCCC4)c(F)c3)nc21,Potency,[1],11.7 µM (active)
same,Potency,[2],inactive
same,Potency,[6],15.1 µM (active)
CC(C)=CCC/C(C)=C/COCC1OC(n2ccc(=O)[nH]c2=O)C(O)C1O (stereo not drawn),Potency,[2],inactive
O=C(NCCCNc1nc(Nc2cccc(CN3CCOCC3)c2)ncc1C1CC1)C1CCC1,Potency,[1],inactive
same,Potency,[2],inactive
same,Potency,[6],6.01 µM (active)
COc1cc(OC)c2c(=O)[nH]c(-c3cc(C)c(OCCO)c(C)c3)nc2c1,Potency,[1],inactive
same,Potency,[2],inactive
same,Potency,[6],inactive
C=CC(=O)Nc1cccc(Nc2nc(Nc3ccc(NC4CN(CCF)C4)cc3OC)ncc2C(F)(F)F)c1,Potency,[1],16.5 µM (active)
same,Potency,[2],inactive
same,Potency,[6],13.5 µM (active)
O=C1Nc2nc(-c3c(O)cccc3OCC3CC3)cc([C@@H]3CCCNC3)c2CO1,Potency,[1],3.7 µM (active)
same,Potency,[2],inactive
same,Potency,[6],19 µM (active)
same,Potency,[7],inactive
CC(=O)O[C@H]1CC(C)(C)CC2[C@]13CO[C@@]21CCC2[C@@]4(C)CC[C@H](O[C@@H]5OC[C@H](O[C@@H]6O[C@H](CO)[C@@H](O)[C@H](O)[C@H]6O[C@@H]6OC[C@@H](O)[C@H](O)[C@H]6O)[C@H](O)[C@H]5O[C@@H]5O[C@H](CO)[C@@H](O)[C@H](O)[C@H]5O)[C@@](C)(CO)C4CC[C@@]2(C)[C@]1(C)C[C@H]3O (stereo partly drawn),Potency,[2],inactive
CCn1nc(C2CCN(C(=O)CCO)CC2)nc1-c1cnc(N)c(-c2nnc(C(C)(C)C)o2)n1,Potency,[2],inactive
COC(=O)CC[C@@H](C)C1CCC2C3CCC4C[C@H](OC(C)=O)CCC4(C)C3C[C@H](O)C21C (stereo partly drawn),Potency,[2],inactive
O=C(c1ccccc1)c1c(O)cc(O)cc1O[C@@H]1O[C@H](CO)[C@@H](O)[C@H](O)[C@H]1O,Potency,[8],inactive
O=C(Nc1cccnc1)c1cc(-c2ccnc(F)c2)ccc1OCc1ccccc1,Potency,[1],inactive
same,Potency,[2],inactive
same,Potency,[6],inactive
CC1(C)SCCN(S(=O)(=O)c2ccc(Oc3ccncc3)cc2)[C@H]1C(=O)NO,Potency,[2],inactive
Cc1ccc(C(=O)Nc2ccc(CN3CCN(C)CC3)c(C(F)(F)F)c2)cc1C#Cc1cnc2[nH]ncc2c1,Potency,[1],0.117 µM (active)
same,Potency,[2],inactive
same,Potency,[6],16.9 µM (active)
same,Potency,[7],6.01 µM (active)
CCn1c(=O)c(-c2ccc(-c3cncs3)cc2Cl)cc2cnc(Nc3ccc(N4CCN(C)CC4)cc3)nc21,Potency,[2],inactive
COc1cccc(OCCCN)c1-c1cc(Nc2cnc(C#N)cn2)n[nH]1,Potency,[1],6.58 µM (active)
same,Potency,[2],inactive
same,Potency,[6],6.74 µM (active)
CCC(=C(c1ccc(OCCN2CCCC2)cc1)c1ccc(OCCN2CCCC2)cc1)c1ccccc1,Potency,[2],inactive
CN1CC2CN(c3ccc4oc5ccccc5c(=O)c4c3)CC2C1 (stereo not drawn),Potency,[2],inactive
C=C1CC[C@@H]2[C@](C)(CO)[C@H](O)CC[C@@]2(C)[C@@H]1C/C=C1/C(=O)OCC1O (stereo partly drawn),Potency,[2],inactive
CC(=O)OC[C@]12[C@H](OC(C)=O)C(=O)[C@@H]3[C@@H](O)[C@@]14O[C@@]3(C)COC(=O)c1cccnc1[C@@H](C)[C@H](C)C(=O)O[C@@H]([C@H](O)[C@@H]2OC(C)=O)[C@]4(C)O,Potency,[2],inactive
COc1cc(/C=C/C(=O)NCCn2c(C(F)(F)F)cc3ccccc32)cc(OC)c1OC,Potency,[2],inactive
COC(=O)c1sccc1S(=O)(=O)Nc1ccc(Nc2ccccc2)cc1OC,Potency,[2],inactive
CC(=O)OCC(=O)[C@@]12O[C@@H]1C[C@H]1[C@@H]3CC=C4C[C@@H](O)CC[C@]4(C)[C@H]3CC[C@@]12C,Potency,[2],inactive
O=C(O)CSc1cc(NS(=O)(=O)c2ccc(Br)cc2)c2ccccc2c1O,Potency,[8],12.6 µM (active)
same,Potency,[2],44.7 µM (active)
Cn1sc(=O)n(Cc2ccccc2)c1=O,Potency,[8],7.94 µM (active)
same,Potency,[2],8.91 µM (active)
CCc1c[nH]c2ncnc(N3CC[C@](N)(CNC(=O)c4ccc(F)cc4F)C3)c12,Potency,[2],inactive
COc1cc2ncnc(Nc3cccc(I)c3)c2cc1OC,Potency,[2],inactive
Cc1cccc(CC(=O)N2CCc3c2ccc(-c2cn(C)c4ncnc(N)c24)c3F)n1,Potency,[1],inactive
same,Potency,[2],inactive
same,Potency,[6],inactive

# — PubChem BioAssay (NCATS)
